Molecules are shown by their SMILES. About 2,100 (3.2%) of roughly 65,000 compounds showed an effect of 50% or more. The median lay at about -52%. This is one part of a sample in which strong results are shown more often than they occur.

The subject of the experiment is Plasmodium falciparum. Briefly: Screen against P. falciparum Asexual Blood Stage (ABS), at 5uM. In kind it is functional, Dd2. The conditions noted are these: tested at 5 uM.
In the case of `COc1ccccc1CN1CC[C@H]2[C@@H](C1)[C@H](c1ccsc1)CN2C(C)=O`, the INHIBITION stood at 29.5%. The same measure for `CN(C)S(=O)(=O)N1CCCC(c2cccc(Cc3ccc(F)cc3)n2)C1` (stereo not drawn): -107%; for `CCn1cc(CN2CCN(Cc3cccc(OC)c3)C(=O)C2)cc1C#N`: 47.9%; for `c1ccc2c(c1)nnn2CCCNC1CCOC2(CCOCC2)C1` (stereo not drawn): -4.37%.

As to `O=C(O)c1cccnc1CN1CCCC1CCc1ccccc1` (stereo not drawn), the INHIBITION is on record as -78%. Under `CN(C(=O)CN1CCOC(Cn2cccn2)C1)c1nccs1` (stereo not drawn) stands -24.5%; under `CNS(=O)(=O)CCCN(C)Cc1cc(C)ccc1OC`, 26.6%. In the case of `COc1ccc(CNC(C)c2ccc(Cl)c(Cl)c2)c(OC)c1OC` (stereo not drawn), the INHIBITION is on record as 66%. As for `OCCN1CCc2[nH]nc(C(c3ccccc3)c3ccccc3)c2C1`, the INHIBITION was found to be 61.7%. Under `NCCc1nc(N(Cc2nccs2)C2CC2)c2ccccc2n1` stands -53.9%; under `c1cnn(CCNCCCOc2ccc3c(c2)OCO3)c1`, 23.5%; under `O=C(NCc1cccnc1-n1cncn1)c1ccncc1`, -55.2%. Consider `COc1ccccc1C1CNCCN1C(C)=O` (stereo not drawn), for which the INHIBITION is -43.1%.

As for `COc1ccccc1CN1CCCC(Cc2nccnc2N)C1` (stereo not drawn), the INHIBITION is 62.1%. As to `O=C(CCC1CCCN(C(=O)CCc2ccc(F)c(F)c2)C1)NC1CC1` (stereo not drawn), the INHIBITION is -157%. The same measure for `CCN(CC)S(=O)(=O)N1C[C@@H](O)[C@H](Oc2cccc(F)c2)C1`: -6.79%.

As to `O=C([C@H]1C[C@@H]2CCN(c3cccc(F)c3)C[C@H]2O1)N1CCCC1`, the INHIBITION is given as -20.3%. For `CCN(CC)C(=O)c1ccn(COc2cccc(Cl)c2Cl)n1`, the INHIBITION was -133%.

`Cc1cc(C)n(CC2CCCN2C(=O)c2ccc3c(c2)COC3)n1` (stereo not drawn): the INHIBITION was -101%. The same measure for `CN(C)C(C(=O)N1CC(Oc2ccccc2F)C1)c1ccc(F)cc1` (stereo not drawn): 64%; for `CCCC(NC(=O)c1cc(C)c(F)cc1F)c1nnn[nH]1` (stereo not drawn): -94.1%.

Take `CC1(C)CN(Cc2c[nH]c(CC3CCCC3)n2)CC[C@]1(C)O`: the INHIBITION is -29.5%.

Turning to `Cc1cnc(N2C[C@@H]3[C@@H](C2)OCC(=O)N3CCN(C)C)nc1`, the INHIBITION is -122%. For `Cc1c(C)n(-c2ccccn2)c2nc3c(c(N)c12)CCCC3`, the INHIBITION was 21.3%.

On to `Cc1ccc(CN(C)CC2(O)CCCN(C)C2)o1` (stereo not drawn), for which the INHIBITION amounted to 54.2%. As for `CC1CCCCN1C(=O)CCc1nnc(-c2ccccc2)o1` (stereo not drawn), the INHIBITION is -26.9%. In the case of `Cn1cc(CN2CC[C@@H]3[C@@H]2CCN3Cc2ccc3c(c2)OCO3)cn1`, the INHIBITION is reported as -88.4%. As for `Cc1noc(-c2ccnc(Oc3ccc(CN4CCCC4)cc3F)c2)n1`, the INHIBITION was -38.8%. Turning to `c1cnc2c(c1)cc(C1CCOCC1)n2CCN1CCOCC1`, the INHIBITION is on record as -7.49%.

As to `Cc1cc(C(N)=O)c2c(Br)cccc2n1`, the INHIBITION was -105%. Under `CC(C)(C)c1nc(CN2CCCN(Cc3cccs3)CC2)no1` stands 30.6%.

As for `Cc1ncccc1CNCC1CCN(CC(O)c2ccccc2)CC1` (stereo not drawn), the INHIBITION is listed as 31.4%.

As to `Cc1ccc(-c2cc(CN3CCc4cnc(C)nc4C3)on2)cc1`, the INHIBITION was -29%. Under `CCN1CCC(CNS(=O)(=O)N2CCc3ccccc3C2)C1` (stereo not drawn) stands 53.9%. Under `CC(=O)N1CCC2(C1)c1ccccc1S(=O)(=O)N2C` (stereo not drawn) stands -56.8%; under `CCc1cc(N2C[C@H](C3CC3)[C@@H](N)C2)nc(N2CCOCC2)n1`, -73.7%; under `CCC1CN(CC(=O)NCCN2CCCC2)c2ccccc2S1` (stereo not drawn), 63.8%. The same measure for `N#Cc1cc(F)ccc1CN1CCCC1Cn1cccn1` (stereo not drawn): -48.4%. As for `COCCN1C[C@H]2[C@@H](C1)N(Cc1ccc(C)o1)CC[C@H]2OC`, the INHIBITION is listed as -41.6%.

As to `COc1cc(CNCC(O)c2ccccc2)cc2c1OCO2` (stereo not drawn), the INHIBITION was 61.1%. As to `c1ccc(Oc2ccc(CNCC3CNc4ccnn4C3)cn2)cc1` (stereo not drawn), the INHIBITION is reported as -12.8%. For the compound `Cc1ccc(N2CCC3(CCN(Cc4ccccn4)CC3)CC2)nn1`, the INHIBITION is given as -21.1%. Consider `CNc1cc(C)nc(C2COCCN2Cc2csc(C)n2)n1` (stereo not drawn), for which the INHIBITION is reported as -146%.

With `Cc1ccc(CN(Cc2ncc[nH]2)C2CC(C)(C)NC(C)(C)C2)o1`, the INHIBITION is -15.9%. Under `Cc1nc(CN2CCCCC2CCc2ccc(O)cc2)no1` (stereo not drawn) stands -168%.

Regarding `CN1[C@H](CN2CCCC2)C[C@@H]2CN(Cc3ccoc3)CC[C@@H]21`, the INHIBITION came to 58.5%.

On to `Cc1c(C)n(CC(O)CN2CCCCCC2)c2c(Cl)cccc12` (stereo not drawn), for which the INHIBITION is reported as 51.6%. The same measure for `Cc1cc(CN(C)C(=O)Nc2ccccc2C)no1`: -85.5%; for `CC(=O)N1CCCC(c2ccccn2)C1` (stereo not drawn): -11.9%; for `Cc1noc(C(C)C)c1C(=O)NCCCN1CCCC1`: -39.2%.

For the compound `CC(C)N(C)Cc1cnc2n1CCN(C(=O)c1cccs1)C2`, the INHIBITION is given as 62.6%. The same measure for `COc1ccccc1NC(=O)CC(C)NCCc1sc(C)nc1C` (stereo not drawn): 22.2%. Regarding `COc1ccccc1S(=O)(=O)N1CCC2(CC1)[C@H](O)C[C@@H]2O`, the INHIBITION is listed as -62.3%. Take `CNc1ncc(CN(C)C(=O)CCc2[nH]nc3c2CCCC3)cn1`: the INHIBITION is recorded as -74.2%. The same measure for `Cc1nc(COc2ccc(OC3CCCCNC3=O)cc2)oc1C` (stereo not drawn): -151%; for `O=C(CCC(F)(F)F)N1CCCC2(CCC(=O)N(CC3CC3)C2)C1` (stereo not drawn): -7.69%; for `COCC(=O)NCc1cc(=O)n2c(n1)CN(C)CCC2`: -101%. `Cc1ccccc1SC1CCN(C(=O)CCCS(N)(=O)=O)CC1`: the INHIBITION is given as -124%. Turning to `COc1ccc(C)cc1NC(=O)Nc1cnc(N2CCCC2)nc1`, the INHIBITION is given as -26.2%. The same measure for `C[C@@H]1CN(CCOc2ccc(Cl)cc2)CC[C@@]1(O)C1CCOCC1`: -28.8%; for `Cn1nc(C2CCCNC2)c2c(C(=O)NC3CC3)cc(C3CC3)nc21` (stereo not drawn): -98.6%; for `CCN(CC)C1CCN(C(=O)c2cc(-n3cccn3)ccc2Cl)CC1`: 65.1%. As for `Cc1ccc(C(C)NC(=O)CSCC(N)=O)cc1` (stereo not drawn), the INHIBITION was -54.8%. The same measure for `CC(=O)Nc1nc2c(s1)C(C)(C)Nc1ccccc1S2`: -58.4%; for `Cc1nnc(C2CCN(C(=O)c3ccc4nccnc4c3)CC2)s1`: -22.7%. As for `Nc1ncccc1C(=O)NCc1cccc(Cl)c1`, the INHIBITION is -96.4%. The same measure for `CCn1ncc2c1CCCC2NCc1cccc2c1OCCO2` (stereo not drawn): -36%. In the case of `Cc1noc(C2CCN(C(=O)c3ccc(C(F)(F)F)nc3)CC2)n1`, the INHIBITION is on record as 57%. Under `C=C(C)COc1cccc(C(=O)NC(C)c2nnn[nH]2)c1` (stereo not drawn) stands -109%; under `COCCN(Cc1sccc1C)C(=O)COc1ccccc1O`, -65.9%; under `Cc1cc(Cc2ccccc2F)cc(C2CCCNC2)n1` (stereo not drawn), 64.8%. Under `Cc1noc(C)c1CN1CCN(C(C)c2nc(C3CC3)no2)CC1` (stereo not drawn) stands -77.5%; under `c1ncn(Cc2nnc(C3CCN(CC4CC4)CC3)n2C2CC2)n1`, -88.1%; under `Cc1nc(CN2CCCC(NCCOc3ccccc3)C2)no1` (stereo not drawn), -55.9%. Under `CC1(C)CC(N(Cc2ccccc2)Cc2cccnc2)CC(C)(C)N1` stands 54.6%; under `COCC(=O)N1C[C@H]2CCC[C@@]2(COC)C1`, -47.2%.

Turning to `CN(Cc1ccccc1)C(=O)CCN1C[C@H](C2CC2)[C@@H](N(C)C)C1`, the INHIBITION is reported as 51.9%. The same measure for `O=C1CCCN1CC1CN(CC2CCOCC2)Cc2nccn2C1` (stereo not drawn): -87%; for `CCc1n[nH]c(C(=O)N2CCN(c3ccc4ccccc4c3)CC2)c1C`: -8.02%.

On to `Cn1cccc1CN1CCC2(CC1)CN(c1ncccn1)CCO2`, for which the INHIBITION is on record as -28.5%.

As to `CN1CCN(C(=O)CCn2nnc3ccccc32)CC(C(N)=O)C1` (stereo not drawn), the INHIBITION is recorded as -71.9%. `c1cc(-c2ccc3c(c2)CCC32CCN(c3nncs3)CC2)co1`: the INHIBITION is on record as 3.66%. With `Cc1cccc(C(=O)N2CCO[C@H]3[C@H](OCCN(C)C)CC[C@@H]32)n1`, the INHIBITION is on record as -57.1%. The same measure for `CN1CCc2cc(C(CNS(=O)(=O)c3cccs3)N3CCCC3)ccc21` (stereo not drawn): 15.5%; for `Cc1cc2ccccc2n1CCC(=O)N1CCCC2(CC1)CNC(=O)O2` (stereo not drawn): 21.3%; for `Cc1nc(C)n(CC2CCCN2Cc2nnc(-c3ccco3)o2)n1` (stereo not drawn): -53.7%.

For `Cc1ccc2c(c1)OC(C)(C)CC2NC(=O)C1CCN(C)CC1` (stereo not drawn), the INHIBITION is listed as 30.2%.

As to `COCCN1CCN(CCCS(C)(=O)=O)CC1C` (stereo not drawn), the INHIBITION is -42.5%. Under `CN1CCCCC1c1ncc2c(n1)CCN(Cc1ccccc1Cl)C2` (stereo not drawn) stands 41.5%; under `O=C(Nc1cccc2c1CCCC2)c1cccnc1N1CCCNCC1`, 53.6%; under `Cc1cc(C)n(C2CN(CC(=O)N(C)Cc3cnn(C)c3)C2)n1`, -98.1%.

Take `O=C(NCCN1CCCCC1)c1cccc(Cl)c1Cl`: the INHIBITION turned out to be 50.5%. Turning to `N#Cc1cc(Cl)ccc1N1CCN(C(=O)C2CCC2)CC1`, the INHIBITION is on record as -75.4%. Turning to `CN(Cc1cscn1)C(=O)C(c1ccccc1)N1CCSCC1` (stereo not drawn), the INHIBITION is recorded as 13.8%. Under `CN1CCCC(CCCc2cccnc2)(C(N)=O)C1` (stereo not drawn) stands -103%; under `COc1ccc(-n2ccc(C(=O)NCCN3CCC(C)CC3)n2)cc1`, -1.58%; under `CNS(=O)(=O)c1cccc(C(C)NCc2ccc(C)c(C)c2)c1` (stereo not drawn), 63.4%. Consider `Cc1ccc(N(CCC#N)C(=O)CN2CCCC2c2cccs2)cc1` (stereo not drawn), for which the INHIBITION was 13.3%.

Regarding `COc1cc(OC)cc(-c2cccc3c2OC(CN)C3)c1` (stereo not drawn), the INHIBITION is listed as 68.3%. Under `CC(C#N)CSc1ccccc1NCC(=O)Nc1ccccc1` (stereo not drawn) stands -67.8%; under `O=C(CCCNC(=O)c1cnccn1)Nc1ncc[nH]1`, -63.2%; under `O=C(c1ccco1)N1CCO[C@@H]2CN(CC3CC3)CC[C@@H]2C1`, -65.2%. Under `CN(C)C1CCCN(Cc2cccc(Cn3cccn3)c2)CC1` (stereo not drawn) stands 34%; under `Cc1ccccc1CN1CCN(C(=O)c2ccn(C(C)(C)C)c2)CC1`, 2.14%. The same measure for `CC(c1ccc(F)cc1F)N1CCN(CCC(=O)O)CC1` (stereo not drawn): -11.3%; for `COCCN1C[C@@H]2CN(C(=O)CC3CC3)C[C@@H]2C1=O`: 53.5%; for `CN(C)c1ncc(C2Nc3cc(Cl)ccc3C3=NCCCN32)cn1` (stereo not drawn): -9.81%.

Regarding `COCCN1CCCC12CCN(Cc1cncn1C)CC2`, the INHIBITION was -12.2%. Regarding `COCCN1CCCCC12CC(=O)N(c1ccccc1OC)C2` (stereo not drawn), the INHIBITION is -78.3%. The same measure for `COCCN(C)Cc1nc(-c2cccc(F)c2F)oc1C`: -36.7%; for `COCCNC(=O)c1sccc1N(C)S(=O)(=O)c1ccc(Cl)cc1`: -88.8%.

With `Cc1nn(C)c2c(N3CCN(C(=O)C4CCCO4)CC3)ncnc12` (stereo not drawn), the INHIBITION was 9.5%. Turning to `O=C1CNc2ncnc(Nc3cnn(Cc4ccc(F)cc4)c3)c2N1`, the INHIBITION is given as -134%.

Values taken from ChEMBL document CHEMBL4513216, “Probing the Open Global Health Chemical Diversity Library for Multistage-Active Starting Points for Next-Generation Antimalarials” (ACS Infect Dis, 2020).
